# Source: PubChem BioAssay (NCATS)
# Several values for one entry are separate records, joined by “and”; a condition that tells them apart may be missing. Equal entries are not always repeated. Inconclusive results are not listed. A call without a number means that no potency is given here. Activity calls are given as the source filed them. Unless noted, calls follow the shape of the dose curve; as a rule, active = well fitted curve in the direction sought with a large enough effect; inconclusive = small, poorly fitted or top-dose-only effect, or another doubt; inactive = no such curve, though single readings can be large; an effect the other way counts as inactive or inconclusive.
# How the values were obtained:
# [1] = target: Ubiquitin carboxyl-terminal hydrolase 1 (Homo sapiens) (UniProt O94782); test: Inhibitors of USP1/UAF1: Pilot qHTS (AID 504865); also: nearly all actives have a fitted effect of over 35% in size; also: potency is read from the fitted curve at half-maximal effect
# Chain of Ubiquitin carboxyl-terminal hydrolase 1 (Homo sapiens) (O94782 whole entry, looked up): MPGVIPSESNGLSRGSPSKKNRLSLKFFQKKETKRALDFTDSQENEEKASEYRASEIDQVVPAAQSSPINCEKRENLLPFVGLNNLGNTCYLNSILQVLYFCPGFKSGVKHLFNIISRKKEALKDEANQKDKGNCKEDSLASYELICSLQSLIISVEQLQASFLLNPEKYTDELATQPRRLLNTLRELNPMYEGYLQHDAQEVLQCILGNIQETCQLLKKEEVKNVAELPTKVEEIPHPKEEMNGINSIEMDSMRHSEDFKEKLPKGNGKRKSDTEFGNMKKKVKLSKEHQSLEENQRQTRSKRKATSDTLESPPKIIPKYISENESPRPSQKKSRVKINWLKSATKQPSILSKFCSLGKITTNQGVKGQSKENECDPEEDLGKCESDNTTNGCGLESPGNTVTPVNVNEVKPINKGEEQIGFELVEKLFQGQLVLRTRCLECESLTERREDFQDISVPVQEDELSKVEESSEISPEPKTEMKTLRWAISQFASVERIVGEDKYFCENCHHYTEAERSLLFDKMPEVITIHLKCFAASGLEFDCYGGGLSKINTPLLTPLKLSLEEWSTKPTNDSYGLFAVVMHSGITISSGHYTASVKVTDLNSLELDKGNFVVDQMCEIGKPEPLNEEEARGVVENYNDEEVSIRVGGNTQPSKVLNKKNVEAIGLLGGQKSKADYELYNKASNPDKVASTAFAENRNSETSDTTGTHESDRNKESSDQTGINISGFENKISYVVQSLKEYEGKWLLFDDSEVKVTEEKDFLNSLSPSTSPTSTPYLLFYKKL
# How it was run: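 Kinetic fluorescence assay: 1nM USP1/UAF1, 15 min compound preincubation, then 150nM Ub-Rho; 480/540 nm.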
# [2] = qHTS for Inhibitors of ATXN expression: Validation of Cytotoxic Assay (AID 588349)
# How it was run: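 Read-out: ATP-based luminescence (CellTiter Glo) reflecting viability of HEK293 cells after 72 hr incubation at 37 degrees C with a concentration series of each compound.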
# [3] = qHTS for Inhibitors of ATXN expression: Validation (AID 588378); also: nearly all actives have a fitted effect of over 75% in size; also: potency is read from the fitted curve at half-maximal effect
# How it was run: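 Validation of ATXN2 expression inhibitors uses a cell-based luciferase fusion reporter in HEK293 cells, with 24 h compound exposure and paired viability (fluorescence) and reporter (luminescence) end-point reads.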
# [4] = target: DNA dC->dU-editing enzyme APOBEC-3G (Homo sapiens) (UniProt Q9HC16); test: qHTS for inhibitors of Vif-A3G interactions: Validation (AID 588379)
# How it was run: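 HeLa cells stably expressing Vif and A3G-eYFP, 700 cells/well, incubated overnight at 37 deg C, then exposed to compound overnight at 37 deg C. Inhibition of Vif-mediated degradation read as increased yellow fluorescence (Ex 488/Em 500-530) by laser-scanning cytometry.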
# [5] = target: Peroxisome proliferator-activated receptor gamma (Homo sapiens) (UniProt P37231); test: qHTS assay for small molecule agonists of peroxisome proliferator-activated receptor gamma signaling (AID 588536; active = well fitted curve in the direction sought with a large enough effect in the signal ratio, with a control signal flat, not every such curve was filed as active; the % refers to the signal ratio)
# Chain of Peroxisome proliferator-activated receptor gamma (Homo sapiens) (P37231 whole entry, looked up): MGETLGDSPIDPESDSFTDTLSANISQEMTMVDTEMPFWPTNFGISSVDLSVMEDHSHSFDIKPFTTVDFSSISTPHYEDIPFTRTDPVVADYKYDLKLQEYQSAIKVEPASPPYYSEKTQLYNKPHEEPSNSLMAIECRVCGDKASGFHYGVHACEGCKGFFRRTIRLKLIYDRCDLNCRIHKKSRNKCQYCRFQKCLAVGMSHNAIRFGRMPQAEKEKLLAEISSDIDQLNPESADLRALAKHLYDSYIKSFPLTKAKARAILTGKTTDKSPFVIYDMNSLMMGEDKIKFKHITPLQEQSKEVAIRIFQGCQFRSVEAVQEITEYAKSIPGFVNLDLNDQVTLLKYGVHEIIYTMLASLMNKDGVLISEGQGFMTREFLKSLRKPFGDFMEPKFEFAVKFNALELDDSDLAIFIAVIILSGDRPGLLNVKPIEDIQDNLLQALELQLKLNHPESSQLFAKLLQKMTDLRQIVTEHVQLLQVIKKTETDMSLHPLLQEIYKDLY
# How it was run: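 Test agents, titrated, stimulated HEK293 UAS-bla cells overnight (16 h, 37 C). Substrate CCF4 was then added for two hours at room temperature before fluorescence reading.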
# [6] = target: Peroxisome proliferator-activated receptor gamma (Homo sapiens) (UniProt P37231); test: qHTS assay for small molecule antagonists of peroxisome proliferator-activated receptor gamma signaling (AID 588537; active = well fitted inhibition curve with a large enough effect in the signal ratio, with a control signal flat, not every such curve was filed as active; the % refers to the signal ratio;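 also: reporter cells co-stimulated with 50 nM rosiglitazone agonist during compound treatment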)
# How it was run: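 PPARγ-UAS-bla HEK293 cells (3000/well) in 1% charcoal/dextran-stripped FBS are treated with compound, then stimulated with 50 nM rosiglitazone for 16 h at 37 °C. Read-out is CCF4 β-lactamase fluorescence after 2 h at RT. IC50 comes from Hill fits normalised to rosiglitazone and DMSO.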
# [7] = qHTS assay for small molecule agonists of retinoid X receptor alpha signaling (AID 588544; calls by dose curve); conditions: HEK293T RXRa-UAS-bla, beta-lactamase reporter, 18 h; 530 nm emission
# [8] = target: Retinoic acid receptor RXR-alpha (Homo sapiens) (UniProt P19793); test: as above
# Chain of Retinoic acid receptor RXR-alpha (Homo sapiens) (P19793 whole entry, looked up): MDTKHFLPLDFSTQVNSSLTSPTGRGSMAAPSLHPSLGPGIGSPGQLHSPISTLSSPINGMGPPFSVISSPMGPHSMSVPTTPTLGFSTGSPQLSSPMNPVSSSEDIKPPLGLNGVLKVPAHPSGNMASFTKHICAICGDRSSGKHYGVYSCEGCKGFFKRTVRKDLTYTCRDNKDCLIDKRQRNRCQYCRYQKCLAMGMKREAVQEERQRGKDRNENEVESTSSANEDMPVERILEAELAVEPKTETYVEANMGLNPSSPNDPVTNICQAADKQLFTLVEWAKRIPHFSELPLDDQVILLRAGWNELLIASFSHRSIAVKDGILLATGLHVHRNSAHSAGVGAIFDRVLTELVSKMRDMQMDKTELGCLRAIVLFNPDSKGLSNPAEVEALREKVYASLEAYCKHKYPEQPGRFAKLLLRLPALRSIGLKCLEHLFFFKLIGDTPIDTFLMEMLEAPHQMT
# [9] = target: Thyroid hormone receptor beta (Homo sapiens) (UniProt P10828); test: qHTS assay for small molecule agonists of thyroid hormone receptor beta signaling (AID 588545; calls by dose curve)
# Chain of Thyroid hormone receptor beta (Homo sapiens) (P10828 whole entry, looked up): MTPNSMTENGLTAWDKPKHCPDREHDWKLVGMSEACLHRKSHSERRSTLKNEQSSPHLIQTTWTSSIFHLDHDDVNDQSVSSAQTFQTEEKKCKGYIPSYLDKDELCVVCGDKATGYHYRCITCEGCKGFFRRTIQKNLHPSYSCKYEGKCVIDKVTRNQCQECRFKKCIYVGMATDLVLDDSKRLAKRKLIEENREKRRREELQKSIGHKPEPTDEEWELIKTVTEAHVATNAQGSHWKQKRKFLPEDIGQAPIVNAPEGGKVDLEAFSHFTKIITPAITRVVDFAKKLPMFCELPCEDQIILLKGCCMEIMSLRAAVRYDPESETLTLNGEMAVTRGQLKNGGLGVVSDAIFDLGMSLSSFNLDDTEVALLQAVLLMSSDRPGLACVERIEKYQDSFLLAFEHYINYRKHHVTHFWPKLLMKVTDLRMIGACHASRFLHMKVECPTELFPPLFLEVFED
# How it was run: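 Cells (2500/well) were seeded, incubated 4 hrs at 37 C, dosed with a compound series, incubated 18 hrs, loaded with CCF4 dye for 2 hrs at RT, then read for fluorescence. Data were scaled between DMSO (0%) and 10 nM T3 (100%).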
# [10] = qHTS assay for small molecule antagonists of retinoid X receptor alpha signaling (AID 588546); conditions: HEK293T RXRa-UAS-bla, beta-lactamase ratio, antagonist mode; measured here: W530 green channel, cytotoxicity proxy;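 also: cells stimulated with 9-cis-retinoic acid as agonist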
# How it was run: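 Beta-lactamase reporter inhibition, read as CCF4 fluorescence ratio (ex 405, em 460/530 nm) after 2 h at RT. HEK293T UAS-bla cells, 2500/well, were stimulated with 9-cis-RA at 500 or 100 nM final alongside test compound for 18 h at 37 C.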
# [11] = target: Bile acid receptor (Homo sapiens) (UniProt Q96RI1); test: qHTS assay for small molecule antagonists of farnesoid X receptor signaling (AID 588526; calls by dose curve)
# Chain of Bile acid receptor (Homo sapiens) (Q96RI1 whole entry, looked up): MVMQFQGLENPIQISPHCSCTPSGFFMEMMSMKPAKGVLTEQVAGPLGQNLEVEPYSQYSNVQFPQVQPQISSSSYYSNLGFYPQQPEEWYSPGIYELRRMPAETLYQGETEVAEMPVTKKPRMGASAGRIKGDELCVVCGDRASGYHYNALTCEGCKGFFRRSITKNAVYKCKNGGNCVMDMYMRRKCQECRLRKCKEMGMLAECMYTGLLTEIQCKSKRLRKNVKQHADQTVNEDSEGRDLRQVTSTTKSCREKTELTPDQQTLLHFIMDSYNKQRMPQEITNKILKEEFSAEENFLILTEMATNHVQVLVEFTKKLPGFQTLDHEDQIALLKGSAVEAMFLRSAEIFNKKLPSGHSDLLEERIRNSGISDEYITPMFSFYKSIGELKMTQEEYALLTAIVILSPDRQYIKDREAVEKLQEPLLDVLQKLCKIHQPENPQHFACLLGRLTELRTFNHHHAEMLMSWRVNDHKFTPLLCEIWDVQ
# How it was run: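 Antagonist mode: titrated compounds tested against chenodeoxycholic acid stimulation (normalized to 50 uM CDCA and DMSO) in GeneBLAzer HEK293T cells for 16 h. Beta-lactamase read by CCF4 fluorescence; IC50 from Hill fits.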
# [12] = target: Glucocorticoid receptor (Homo sapiens) (UniProt P04150); test: qHTS assay for small molecule agonists of glucocorticoid receptor signaling (AID 588532; active = well fitted curve in the direction sought with a large enough effect in the signal ratio, with a control signal flat; the % refers to the signal ratio); conditions: HeLa MMTV-bla, beta-lactamase ratio, agonist, 18 h; stronger effect = higher value; percent of dexamethasone control, DMSO zero
# Chain of Glucocorticoid receptor (Homo sapiens) (P04150 whole entry, looked up): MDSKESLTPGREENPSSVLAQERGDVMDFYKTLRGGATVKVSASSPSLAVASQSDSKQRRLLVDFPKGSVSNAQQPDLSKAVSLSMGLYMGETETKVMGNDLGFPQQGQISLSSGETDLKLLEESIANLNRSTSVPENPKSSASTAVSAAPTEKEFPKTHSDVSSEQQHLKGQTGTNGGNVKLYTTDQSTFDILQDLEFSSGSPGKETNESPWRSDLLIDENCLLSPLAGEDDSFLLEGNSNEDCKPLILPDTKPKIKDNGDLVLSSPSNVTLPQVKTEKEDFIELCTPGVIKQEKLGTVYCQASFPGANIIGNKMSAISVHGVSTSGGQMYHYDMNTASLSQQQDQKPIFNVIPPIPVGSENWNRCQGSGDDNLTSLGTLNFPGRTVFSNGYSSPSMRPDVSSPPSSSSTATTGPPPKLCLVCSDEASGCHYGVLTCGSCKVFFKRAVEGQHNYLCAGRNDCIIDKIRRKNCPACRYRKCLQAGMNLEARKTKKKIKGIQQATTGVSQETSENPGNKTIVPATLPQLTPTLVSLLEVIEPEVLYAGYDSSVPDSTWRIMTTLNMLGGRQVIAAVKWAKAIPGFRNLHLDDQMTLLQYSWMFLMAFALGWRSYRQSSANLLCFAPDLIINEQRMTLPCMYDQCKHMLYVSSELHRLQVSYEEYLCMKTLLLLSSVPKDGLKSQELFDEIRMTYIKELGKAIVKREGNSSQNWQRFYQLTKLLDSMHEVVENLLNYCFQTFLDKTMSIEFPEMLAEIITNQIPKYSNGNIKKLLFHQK
# How it was run: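 Cells were plated and rested 3-5 h at 37 C, compounds were added in titration and incubated 18 h, then CCF4 substrate was loaded for 2 h at RT before reading blue/green fluorescence. EC50 came from Hill-equation fitting.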
# [13] = target: Glucocorticoid receptor (Homo sapiens) (UniProt P04150); test: qHTS assay for small molecule antagonists of glucocorticoid receptor signaling (AID 588533; active = well fitted inhibition curve with a large enough effect in the signal ratio, with a control signal flat, not every such curve was filed as active; the % refers to the signal ratio;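 also: cells stimulated with 2 nM dexamethasone as agonist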; also: potency is read from the fitted curve at half-maximal effect)
# How it was run: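 Antagonist-mode qHTS: compound titrations added to GRE-bla HeLa cells, then dexamethasone 2 nM final; 18 h, 37 C. CCF4 FRET fluorescence normalized to dexamethasone and DMSO; IC50 from Hill fit.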
# [14] = qHTS assay for small molecule antagonists of peroxisome proliferator-activated receptor delta signaling (AID 588535; active = well fitted inhibition curve with a large enough effect in the signal ratio, with a control signal flat, not every such curve was filed as active; the % refers to the signal ratio;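 as to max response: cells co-treated with a PPAR-delta agonist as stimulator during compound exposure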); conditions: HEK293T PPARd-UAS-bla, beta-lactamase FRET ratio, 18 h; 460 nm channel
# How it was run: (§1)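 Antagonist-mode beta-lactamase reporter (GeneBLAzer PPAR-delta-UAS-bla) in HEK293T cells, 2% charcoal/dextran FBS, 4000 cells/well. Compound titrations, 18 h at 37 C; CCF4 ratio read, IC50 and efficacy from Hill fits.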
# [15] = target: Peroxisome proliferator-activated receptor delta (Homo sapiens) (UniProt Q03181); test: as above
# Chain of Peroxisome proliferator-activated receptor delta (Homo sapiens) (Q03181 whole entry, looked up): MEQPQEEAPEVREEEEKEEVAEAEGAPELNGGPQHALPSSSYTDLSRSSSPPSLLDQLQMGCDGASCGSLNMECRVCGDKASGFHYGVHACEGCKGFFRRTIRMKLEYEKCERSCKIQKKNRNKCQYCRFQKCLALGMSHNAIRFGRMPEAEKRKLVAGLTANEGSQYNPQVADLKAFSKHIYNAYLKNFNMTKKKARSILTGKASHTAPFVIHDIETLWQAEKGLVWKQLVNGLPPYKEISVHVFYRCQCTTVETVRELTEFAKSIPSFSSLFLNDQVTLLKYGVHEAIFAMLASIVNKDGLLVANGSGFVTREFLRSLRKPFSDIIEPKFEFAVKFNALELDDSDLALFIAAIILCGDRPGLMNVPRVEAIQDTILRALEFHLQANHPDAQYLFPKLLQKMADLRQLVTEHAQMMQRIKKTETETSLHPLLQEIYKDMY
# How it was run: as §1
# [16] = target: Vitamin D3 receptor (Homo sapiens) (UniProt P11473); test: qHTS assay for small molecule agonists of vitamin D receptor signaling (AID 588543; calls by dose curve)
# Chain of Vitamin D3 receptor (Homo sapiens) (P11473 whole entry, looked up): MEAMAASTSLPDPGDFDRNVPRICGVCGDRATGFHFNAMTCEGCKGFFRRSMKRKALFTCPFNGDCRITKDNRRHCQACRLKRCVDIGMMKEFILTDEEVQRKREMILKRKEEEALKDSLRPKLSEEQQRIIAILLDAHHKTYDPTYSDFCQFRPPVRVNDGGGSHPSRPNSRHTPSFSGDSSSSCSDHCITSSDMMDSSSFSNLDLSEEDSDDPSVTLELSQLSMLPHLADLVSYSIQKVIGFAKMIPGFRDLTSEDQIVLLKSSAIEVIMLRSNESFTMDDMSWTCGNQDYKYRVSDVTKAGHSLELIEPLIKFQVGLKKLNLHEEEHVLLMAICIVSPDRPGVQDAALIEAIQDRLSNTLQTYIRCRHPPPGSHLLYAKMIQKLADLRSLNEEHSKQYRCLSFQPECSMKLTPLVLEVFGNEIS
# How it was run: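 qHTS in agonist mode: compound titrations stimulate a VDR-driven β-lactamase reporter in HEK293T cells over 16 h at 37 °C. Response normalized to 50 nM 1α,25-dihydroxyvitamin D3 = 100%, DMSO = 0%; Hill fitting gives EC50 and maximal response.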
# [17] = target: Estrogen receptor (Homo sapiens) (UniProt P03372); test: qHTS assay for small molecule antagonists of estrogen receptor alpha signaling (AID 588513; active = well fitted curve in the direction sought with a large enough effect in the signal ratio, with a control signal flat, not every such curve was filed as active; the % refers to the signal ratio)
# Chain of Estrogen receptor (Homo sapiens) (P03372 whole entry, looked up): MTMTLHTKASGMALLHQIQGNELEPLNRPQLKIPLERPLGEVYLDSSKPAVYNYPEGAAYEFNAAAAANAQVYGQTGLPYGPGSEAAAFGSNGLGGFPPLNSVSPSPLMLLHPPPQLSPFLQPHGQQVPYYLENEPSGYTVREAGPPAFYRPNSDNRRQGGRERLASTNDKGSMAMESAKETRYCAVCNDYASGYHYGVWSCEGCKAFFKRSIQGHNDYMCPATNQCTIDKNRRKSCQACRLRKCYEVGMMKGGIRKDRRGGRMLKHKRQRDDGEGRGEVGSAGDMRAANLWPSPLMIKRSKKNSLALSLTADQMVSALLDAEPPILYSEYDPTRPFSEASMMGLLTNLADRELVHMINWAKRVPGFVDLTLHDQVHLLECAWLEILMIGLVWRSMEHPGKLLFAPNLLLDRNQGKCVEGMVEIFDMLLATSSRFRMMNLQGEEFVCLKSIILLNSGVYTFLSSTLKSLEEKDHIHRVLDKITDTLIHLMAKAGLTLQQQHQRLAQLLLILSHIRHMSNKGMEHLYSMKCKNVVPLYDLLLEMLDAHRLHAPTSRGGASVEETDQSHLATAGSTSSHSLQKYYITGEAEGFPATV
# How it was run: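 Cells were plated at 5000/well and incubated 4 h at 37 C. Compounds were added as 1:2 dilution series, duplicates. 17-beta-estradiol (0.5nM final) was added for 18 h before CCF4 detection.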
# [18] = target: Estrogen receptor (Homo sapiens) (UniProt P03372); test: qHTS assay for small molecule agonists of estrogen receptor alpha signaling (AID 588514; calls by dose curve; also: nearly all actives have a fitted effect of over 70% in size)
# How it was run: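 Cells were plated at 5000/well, incubated 4 hrs at 37 C, dosed with compound titration series, incubated 18 hrs at 37 C, loaded with CCF4 dye for 2 hrs at RT, then fluorescence was read.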
# [19] = target: Androgen receptor (Homo sapiens) (UniProt P10275); test: qHTS assay for small molecule antagonists of androgen receptor signaling (AID 588516; active = well fitted curve in the direction sought with a large enough effect in the signal ratio, with a control signal flat, not every such curve was filed as active; the % refers to the signal ratio)
# How it was run: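 Antagonist-mode qHTS: inhibition of R1881 (10 nM)-driven beta-lactamase expression in GripTite HEK 293 cells is measured after 16 h; values are Hill-derived IC50s normalized between R1881 and DMSO wells.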
compound,measurement,setting,value
C[C@@H]1O[C@H](C[N+](C)(C)C)CS1,Potency,[1],inactive
same,Potency,[2],inactive
same,Potency,[3],inactive
CC(=O)NBr,Potency,[1],inactive
same,Potency,[2],inactive
same,Potency,[3],inactive
CC(=O)OCC1=C(C(=O)O)N2C(=O)[C@@H](NC(=O)CCC[C@@H](N)C(=O)O)[C@H]2SC1,Potency,[1],inactive
same,Potency,[2],inactive
same,Potency,[3],inactive
C[N+](C)(C)CCOC(=O)CBr,Potency,[1],inactive
same,Potency,[2],inactive
same,Potency,[3],inactive
CC(C)[C@@]1(NC(=O)[C@@H]2C[C@@H]3c4cccc5[nH]cc(c45)C[C@H]3N(C)C2)O[C@@]2(O)[C@@H]3CCCN3C(=O)[C@H](Cc3ccccc3)N2C1=O,Potency,[1],inactive
same,Potency,[2],inactive
same,outcome,[4],inactive
N#CCCN,Potency,[1],inactive
same,Potency,[2],inactive
same,Potency,[3],inactive
O=C1CC[C@@]2(O)C3Cc4ccc(O)c5c4C2(CCN3CC2CC2)[C@H]1O5 (stereo partly drawn),Potency,[1],inactive
same,Potency,[2],inactive
same,Potency,[3],inactive
NC(N)=NOCC[C@H](N)C(=O)O,Potency,[1],inactive
same,Potency,[3],inactive
same,outcome,[4],inactive
NC(=O)c1ccc(OCC(O)CN2CC=C(c3ccc(F)cc3)CC2)cc1 (stereo not drawn),Potency,[1],inactive
same,Potency,[2],inactive
same,Potency,[3],inactive
O=C1C=CC(=O)C=C1,Potency,[1],inactive
same,Potency,[2],inactive
same,outcome,[5],inactive
same,Potency,[6],inactive
same,max response,[7],-3.86%
same,Potency,[8],inactive
same,outcome,[9],inactive
same,max response,[10],4.26%
C[N+]1(C)CCOC(O)(c2ccc(-c3ccc(C4(O)C[N+](C)(C)CCO4)cc3)cc2)C1 (stereo not drawn),Potency,[1],inactive
same,Potency,[2],inactive
same,Potency,[3],inactive
CCCC[N+]1(C)C2CC(OC(=O)[C@H](CO)c3ccccc3)CC1C1OC12 (stereo partly drawn),Potency,[1],inactive
same,Potency,[2],inactive
same,Potency,[3],inactive
CCS(=O)(=O)Nc1cccc(C(=C2CCCCC2)c2cnc[nH]2)c1,Potency,[1],inactive
same,Potency,[2],inactive
same,Potency,[3],inactive
CC(N)Cc1c[nH]c2ccc(O)cc12 (stereo not drawn),Potency,[1],inactive
same,Potency,[2],inactive
same,Potency,[3],inactive
N[C@@H](Cn1ccc(=O)[nH]c1=O)C(=O)O,Potency,[1],inactive
same,Potency,[2],inactive
same,Potency,[3],inactive
CC(N)Cc1c[nH]c2ccc(OCc3cccs3)cc12 (stereo not drawn),Potency,[1],inactive
same,Potency,[3],28.2 µM (active)
NNC(=O)c1ccc(O)cc1,Potency,[1],inactive
same,Potency,[2],inactive
same,Potency,[3],inactive
CN(N=O)c1ccc(O)c(O)c1,Potency,[1],22.4 µM (active)
same,Potency,[2],inactive
same,Potency,[3],inactive
Clc1ccccc1Cl,Potency,[1],inactive
same,Potency,[11],inactive
same,activation,[12],2.7% (inactive)
same,Potency,[13],inactive
same,max response,[14],4.84%
same,outcome,[15],inactive
same,outcome,[5],inactive
same,outcome,[16],inactive
same,max response,[7],-11.2%
same,Potency,[8],inactive
same,outcome,[9],inactive
same,max response,[10],5.72%
[O]=[Cr](=[O])([OH])[O][Cr](=[O])(=[O])[OH],Potency,[1],25.1 µM (active)
same,Potency,[17],inactive
same,Potency,[18],inactive
same,outcome,[19],inactive
same,Potency,[11],inactive
same,activation,[12],-11.3% (inactive) and -15.7% (inactive)
same,Potency,[13],10 µM (active) and 39.8 µM (active) and 12.6 µM (active)
same,max response,[14],-63.4%
same,outcome,[15],inactive
same,outcome,[5],inactive
same,outcome,[16],inactive
same,outcome,[9],inactive
same,max response,[10],7.42% and 14.4%
